Source: PubChem BioAssay (Small Molecule Screening Facility, UW Madison)
RMI FANCM FP = RMI-FANCM interaction inhibition; FP signal (polarization) at 33 µM; hit rate 0.58% among 70,000; Fluorescence polarization, RMI core complex with F-MM2 peptide; hits give low values; in the data active = FP signal below about 40
* hit, by the source's call; ! = a repeat was not active. Only a selection was taken, and hits are over-represented in it overall.

SMILES	RMI FANCM FP
Cc1cccc(NC(=O)c2cccn(Cc3ccc(Br)cc3)c2=O)c1C	50
CC(=O)O[C@H]1CC[C@@]2(C)C(=CC[C@@H]3[C@@H]2CC[C@]2(C)C(=O)CC[C@@H]32)C1	9*
CSc1cccc2sc(N3CCNCC3)nc12	74
S=P(S)(c1ccccc1)c1ccccc1	59
Cc1csc(CN2CCN(C(=O)Cc3cccc4ccccc34)CC2)n1	62
O=C(/C=C/c1ccccc1)Nc1ccc(Br)cc1C(=O)c1ccccc1Cl	55
Cc1ccc2sc(N3CCNCC3)nc2c1C	76
CC12C[C@@H](O)C3C(CCC4CC(O)CCC43C)C1=CCC2C1=CC(=O)OC1 (stereo partly drawn)	56
CC[C@@H](C(N)=O)N1CCCC1=O	26*
C=C(C)[C@H]1Cc2c(ccc3c2O[C@@H]2COc4cc(OC)c(OC)cc4[C@@H]2C3=O)O1	56
CC[C@@]1(O)C[C@H](O)c2c(cc3c(c2O)C(=O)c2c(O)ccc(O)c2C3=O)[C@H]1C(=O)OC	26*
CC(CO)NC(=O)C1C=C2c3cccc4[nH]cc(c34)C[C@H]2N(C)C1 (stereo partly drawn)	42
CCN(CC)C(=O)N[C@@H]1C[C@@H]2c3cccc4[nH]cc(c34)C[C@H]2N(C)C1	52
COc1cc(OC)cc(C(=O)Nc2nc(CC(=O)N3CCN(Cc4ccccc4)CC3)cs2)c1	71
CSc1ccc(C2N(c3cc(C)on3)C(=O)C3CCCN32)cc1 (stereo not drawn)	62
O=[N+]([O-])c1ccc(CS(=O)(=O)C(Cl)(Cl)Cl)o1	55
CC(=O)c1cccc(NC(=O)c2cccn(Cc3ccccc3C)c2=O)c1	63
COc1cccc(C(C#N)C(C)=O)c1 (stereo not drawn)	57
COc1ccc2nc(N3CCNCC3)sc2c1	71
C[n+]1[n-]oc(=N)c1-c1ccccc1	60
CCN(CC)C(=O)N[C@H]1C=C2c3cccc4[nH]cc(c34)C[C@H]2N(C)C1	20*
CC[C@@]1(O)C[C@H](O[C@H]2C[C@H](N(C)C)[C@H](O)[C@H](C)O2)c2c(cc3c(c2O)C(=O)c2c(O)cccc2C3=O)[C@H]1C(=O)OC	79
COc1cc(CCN)ccc1O	57
O=C(COc1ccc(Cl)cc1)N1CCN(Cc2nc3ccccc3[nH]2)CC1	62
NC(=S)N/N=C\c1coc2ccccc2c1=O	62
CC1CN=C(Nc2ccccc2Cl)N1 (stereo not drawn)	68
O=C(c1ccccc1)c1cc(Cl)ccc1NC(=O)C(Cl)Cl	40
COc1cc2c(cc1OC)[C@@H]1C(=O)c3ccc(OC)c(CC=C(C)C)c3O[C@@H]1CO2	29*
Cc1[nH]c2ccc(O)cc2c1CCN	49
CC(C)(C)NCC(O)c1cc(Cl)c(N)c(Cl)c1 (stereo not drawn)	4*!
